The whole screen tested about 220,000 compounds, of which about 2,000 (0.91%) were called active. About 2% were inconclusive and are not listed. A selection follows. Potency and affinity values are given separately. Values without a mark were called inactive. Cut-off read from the data, not from the text of the source: inconclusive = inhibition above about 80% without an active follow-up result; inactive = below that; test concentration not stated here.
Experiment: M. tuberculosis H37Rv growth inhibitors, H37Rv strain (AID 1626);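 note: bacteria incubated seven days before Alamar blue readout; 0% = bacteria only wells and 100% = bacteria with antibiotic wells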
Conditions: stronger effect = higher value, concentration not given here

| Structure (SMILES) | inhibition |
| --- | --- |
| CC1CCCCC1NC(=O)COc1ccc(-n2cnnn2)cc1 (stereo unspecified) | 3.54% |
| COc1ccc(/C=N/NC(=O)Cn2cnc3c2c(=O)n(C)c(=O)n3C)cc1 | 0.48% |
| CCc1ccc(C(C(=O)NC(C)(C)CC)N(Cc2ccco2)C(=O)Cn2nnc3ccccc32)cc1 (stereo unspecified) | 2.42% |
| COc1ccc(NS(=O)(=O)c2ccc(Cl)c(NC(=O)c3cccnc3Cl)c2)cc1 | 9.9% |
| O=[N+]([O-])c1cccc2c(Cl)ccnc12 | -5.33% |
| Cc1ccc(NCCC(=O)c2ccc(Cl)cc2)cc1 | 51.3% |
| Cc1ccc(C(=O)CC(=O)c2ccc(C(C)(C)C)cc2)cc1 | 3.46% |
| Cc1ccc(C(=O)CNc2cccc(Cl)c2)cc1 | -5.8% |
| CC(C)(C)c1ccc(C(=O)NNC(=O)c2ccc(Cl)cc2)cc1 | 1.17% |
| Cc1ccc(O)c(C(=O)CC(=O)c2cccc(F)c2)c1 | 62.1% |
| Cc1ccc(C(=O)CNc2ccc(Cl)cc2)cc1 | -1.34% |
| CCOC(=O)c1c(CS(=O)(=O)c2ccccc2)n(C)c2cc(Br)c(O)c(CN(C)C)c12 | -0.08% |
| COc1cccc(N=Nc2c(N)[nH]n3c(=O)cc(-c4ccccc4)nc23)c1 | 70.2% |
| CCC(Oc1ccccc1)C(=O)N1CCN(c2ccccn2)CC1 (stereo unspecified) | 0.51% |
| O=C(Nc1ccc(-c2nnn(CC(=O)N3CCN(C(=O)c4ccco4)CC3)n2)cc1)c1ccccc1F | -1.57% |
| O=C(O)/C=C/C(=O)NC1CC1 | -1.35% |
| Cc1ccc(N/C=C(\C2OC(=O)c3ccccc32)[N+](=O)[O-])c(C)c1 (stereo unspecified) | 0.81% |
| O=C1OC(/C(=C\Nc2ccc(F)cc2F)[N+](=O)[O-])c2ccccc21 (stereo unspecified) | 6.38% |
| O=C(c1cccc([N+](=O)[O-])c1)N1CCN(c2cccc(Cl)c2)CC1 | 2.48% |
| O=C(c1ccc([N+](=O)[O-])s1)N1CCN(c2ccccc2)CC1 | 2.71% |
| COc1ccc(C2Nc3ccccc3C(=O)N2c2ccccc2)cc1COc1ccccn1 (stereo unspecified) | 6.87% |
| CCN(CC)CCNS(=O)(=O)c1ccc(C(=O)NN)cc1 | 2.36% |
| Cc1cccc(C)c1OCc1nnc2c3cnn(C)c3ncn12 | -9.69% |
| COC(=O)c1c(C)oc(C)c1S(=O)(=O)N(C)C1CCCCC1 | -4.71% |
| O=[N+]([O-])c1ccc(N=Cc2ccc(Br)c([N+](=O)[O-])c2)cc1 | 8.65% |
| C(=Nc1ccc(Nc2ccccc2)cc1)c1ccc2ccccc2c1 | 51.2% |

From PubChem BioAssay AID1626 (SRMLSC, 2009)
